In the library only some 21% were active in any assay of this set; here they are far more common.
Pf growth 48h = P. falciparum growth inhibition at 48 hours (one generation); 310,000 tested, 5.9% active; AID 504832; P. falciparum luciferase growth in erythrocytes, 48 h; Potency, µM (highest dose often 28.7 µM), actives largely listed as inhibitors
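Growth was read as firefly luciferase luminescence after a 48 h, 37 C, 5% CO2 exposure of compounds to reporter-bearing P. falciparum cultures (0.1% parasitemia, 2% hematocrit final) in Albumax-supplemented RPMI 1640.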
Pf growth 96h = P. falciparum growth inhibition at 96 hour, primary screen for plastid delayed-death inhibitors; P. falciparum luciferase reporter growth, 96 h; Potency, µM (highest dose often 28.7 µM), most hits filed as inhibitors; 320,000 tested, 6.9% active
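Two parasite generations (96 h, 37 C, 5% CO2) of compound exposure in infected erythrocytes (0.05% parasitemia, 2% hematocrit). Luciferase-reporter P. falciparum; decreased luminescence indicates inhibited growth, aimed at apicoplast-acting delayed death.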
NS1 function inh = influenza NS1 inhibition. Potency, µM (series often up to 46.1 µM). 270,000 tested, 0.4% active; calls by dose curve; also: actives are rising curves; nearly all actives have a fitted effect of over 50% in size
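Recovery from NS1-induced slow growth read by OD600 in budding yeast switched to galactose assay medium (pH 6.0, -URA) at 1:100 dilution. Compound 23 nl per well; the matching strain lacking NS1 serves as control.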
Shiga toxin inh = inhibitors of Shiga toxin in Vero cells. Vero cells, Shiga toxin protein synthesis inhibition reporter. inhibition, % at 38.7 µM. 290,000 tested, 9.2% active; in the data active = inhibition mostly above about 28%, no sharp cut-off; inactive = mostly below about 43%
SARS PLP yeast = inhibitors of SARS-CoV papain-like protease in yeast; 330,000 tested, 0.19% active; AID 485353; S. cerevisiae expressing SARS-CoV PLpro, growth rescue; Potency, µM (series often up to 32.9 µM), actives largely listed as activators; calls by dose curve; also: nearly all actives have a fitted effect of over 55% in size
Cycloheximide cs = affects cycloheximide protein synthesis inhibition readout, counter-screen. cell reporter, cycloheximide protein synthesis inhibition counterscreen. max response, %. 300,000 tested, 12% active. AID 2314; in the data active = max response mostly above about 13%, no sharp cut-off; inactive = mostly below about 14%; also: read at 38.3 µM for the half of the compounds with a filed dose
Numbers stand for hits; i = inactive; ? = inconclusive; nt = no result given; + = active, no number; ! = not confirmed by another sample. Unless noted, calls follow the shape of the dose curve; as a rule, active = well fitted inhibition curve with a large enough effect; inconclusive = small, poorly fitted or top-dose-only effect, or another doubt; inactive = no such curve, though single readings can be large or run the other way.

SMILES	Pf growth 48h	Pf growth 96h	NS1 function inh	Shiga toxin inh	SARS PLP yeast	Cycloheximide cs
COC(=O)C(O)(NC(=O)c1ccncc1)C(F)(F)F (stereo not given)	i	i	i	i	i	i
CCn1nnc(NC(=O)c2cccnc2)n1	i	i	i	i	i	i
Cc1ccc(-c2cc(C(=O)Nc3cc(C)on3)no2)cc1	i	i	i	i	i	i
FCCCOc1ccc(-c2nccc(-c3ccc(Br)cc3)n2)cc1	i	i	i	i	i	i
CCC1Nc2ncnc(N3CCN(c4ccccc4)CC3)c2N(Cc2ccc(Br)cc2)C1=O (stereo not given)	12µM	?	nt	nt	i	nt
COC(=O)C1=C(C)N(Cc2ccccc2)C(=S)N[C@H]1c1cccc(C(F)(F)F)c1	?	i	i	28	i	19
COc1ccccc1C(=O)NNC(=O)c1ccccc1	i	i	i	nt	i	34
CC(C)(C)c1ccc(O)c(C[N+](C)(C)C)c1	nt	nt	i	nt	nt	nt
CS(=O)(=O)Cc1cc(N2CCCC2)nc(-c2ccccc2)n1	i	i	nt	i	i	i
COC(=O)c1c(-c2cccs2)csc1NC(=O)c1cccnc1	i	i	i	60	i	37
Cc1ccc(C)c(OCC(=O)Nc2ccc(C(=O)O)cc2NC(=O)COc2cc(C)ccc2C)c1	i	i	i	i	i	i
Cc1ccc(O)c(C2=Nc3ccccc3N=C(c3cccs3)C2)c1	?	?	i	i	i	i
CCNC(=O)c1ccc(NS(=O)(=O)c2ccc3[nH]c(=O)[nH]c3c2)cc1	i	i	i	46	i	30
CC1=CC(=O)C=C(C)C1=NOc1ccccc1[N+](=O)[O-]	i	?	i	i	i	i
Cc1cc(C(=O)N/N=C/c2ccc3c(c2)OCO3)c(C)o1	i	i	i	54.8	i	42.3
Cc1onc(-c2c(Cl)cccc2Cl)c1C(=O)N1CCc2ccccc2C1	10.4µM	7.38µM	i	i	i	i
CCc1sc(C(=O)NCc2ccco2)cc1C	i	i	i	64	i	i
ClCCN1CCN(c2ccnc3cc(Cl)ccc23)CC1	0.828µM	0.828µM	?	i	i	i
CCOC(=O)c1[nH]c2cc3c(cc2c1NC(=O)CN1CCN(CCO)CC1)OCO3	i	i	i	i	i	i
O=C(CNC(=O)c1cccs1)c1ccc(Cl)cc1	i	?	i	79	i	37
COc1ccc(C(=O)CNC2=NCCC2)cc1	i	i	nt	i	i	i
O=C(O)c1ccccc1NS(=O)(=O)c1ccc(NN=Cc2ccc(F)cc2)c([N+](=O)[O-])c1	nt	nt	nt	nt	i	nt
O=C(CN1c2cccc3cccc(c23)S1(=O)=O)NCCc1ccc(F)cc1	nt	nt	nt	nt	i	nt
COc1ccc(Cl)cc1NC(=O)CSc1nnc(-c2ccco2)o1	i	i	i	i	i	i
CCCCc1nnc2c(N(C)S(=O)(=O)c3ccc(C)cc3)nc3ccccc3n12	?	12µM	i	i	i	i
SMILES	Pf growth 48h	Pf growth 96h	NS1 function inh	Shiga toxin inh	SARS PLP yeast	Cycloheximide cs
S=C(NCc1ccco1)Nc1ccc(Br)cn1	i	?	i	i	i	11
CCOC(=O)C(Oc1ccc2c(-c3ccc(OC)cc3)cc(=O)oc2c1C)c1ccccc1 (stereo not given)	?	i	i	i	i	i
COc1ccc(/C=N/c2oc(-c3ccccc3)cc2C#N)cc1	i	i	i	i	i	16.2
Cc1cc(C)c2c(N)c(C(=O)Nc3ccccc3F)sc2n1	i	i	i	41	i	34
O=C(Cc1csc(NC(=O)c2ccc(F)cc2)n1)NO	?	8.3µM	nt	i	i	i
COc1ccc(OC)c(Nc2ccc(Nc3cc(OC)ccc3OC)nn2)c1	?	9.28µM	i	i	i	i
N#CC1=C(SCC(=O)c2ccc(Cl)cc2)NC2=C(C(=O)CCC2)C1c1ccco1 (stereo not given)	?	i	?	i	i	i
COc1ccc(CC(=O)NNC(=O)COc2ccc(F)cc2)cc1S(=O)(=O)N1CCOCC1	nt	nt	nt	nt	i	nt
O=C1CCCC(O)=C1N=Nc1ccc2c(c1)OCO2	i	i	i	48	i	76
COc1ccc(C(C#N)N2CCC(c3ccccc3)=N2)cc1OC (stereo not given)	i	i	i	i	i	17
CCOC(=O)C1CCN(S(=O)(=O)CCNC(=O)c2cccc(OC)c2)CC1	i	i	nt	nt	i	nt
Cc1ccc(Nc2n[nH]c(C)c2[N+](=O)[O-])cc1C	i	?	i	i	i	32
CC(=O)CN1Cc2ccccc2/C1=N\C(=O)Nc1ccccc1	i	?	i	i	i	16
CCOC(=O)N1CCN(S(=O)(=O)c2cccc3ccc(C)nc23)CC1	i	i	i	i	i	i
CCc1cccc(C)c1NC(=O)CC1Oc2ccc(C)cc2NC1=O (stereo not given)	i	?	i	i	i	i
CCOC(=O)CN1N=C(c2ccc(Cl)s2)CSC1=O	i	i	i	i	i	i
CC(=O)c1c(C)[nH]c(C(=O)OCC(=O)NCCC2=CCCCC2)c1C	13µM	?	nt	nt	i	nt
COc1cc(/C=C2\SC(=S)N(Nc3ccccc3)C2=O)ccc1O	i	i	i	62	i	51
CC(C)(C)n1nnnc1C(c1ccc(C(F)(F)F)cc1)N(Cc1ccc(F)cc1)Cc1ccco1 (stereo not given)	1.9µM	i	i	+	i	13
CC(C)(C)c1cc(=O)n(-c2ccccc2)[nH]1	?	10.4µM	i	i	i	i
COc1ccc(-c2cn(-c3ccc(Br)cc3)c3[n+]2CCS3)cc1	1.04µM	?	i	i	i	i
CCOc1ccc(C(=O)NCC(=O)N2CCCCCCC2)cc1	?	?	nt	nt	i	nt
Cc1ccc2nc(SCC(=O)NCc3ccc(F)cc3)nc(=O)n2c1	i	i	nt	nt	i	nt
CCCc1nnc(SCC(=O)N2CCCC2)n1Cc1ccco1	i	?	i	i	i	i
Cc1cnc(C(=O)Nc2ccc(C)c(S(=O)(=O)N(C)C)c2)cn1	i	?	i	i	i	i
CN(C)c1cccc(C(=O)Nc2cccc(F)c2)c1	i	i	i	68.1	i	41.3
CCCCn1c(SCc2nc(N)nc(N3CCCCC3)n2)nc2c1c(=O)n(C)c(=O)n2C	i	i	i	i	i	i
COc1cccc(C(=O)NCC(=O)NCc2cc(=O)n(C)c(=O)n2C)c1OC	i	i	i	i	i	i
O=C(Nc1nc(-c2ccc(-c3ccccc3)cc2)cs1)C1CCCO1 (stereo not given)	nt	i	i	i	i	i

Assay outcomes as filed in PubChem.
